Active and inactive are the calls of the source.
Legend:
[1] = small molecules captured by biotinylated probe aFSTL3 – biochemical, small-molecule microarray, fluorescence 635/667, stem cell growth factor project, primary screen (AID 1064); details: higher = more signal;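 also: measures binding of the biotinylated anti-FSTL3 antibody to printed compounds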
[2] = binders from COS7 lysate, DM2A8 probe, primary screen, torsin A project, cell lysate, small-molecule microarray, fluorescence 635/667 (AID 1065); details: higher = more signal, COS7 lysate expressing mutant human TOR1A
[3] = small molecules captured by biotinylated probe aFGF2 – biochemical, small-molecule microarray, fluorescence 635/667, stem cell growth factor project, primary screen (AID 1067); details: higher = more signal;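 also: measures binding of biotinylated aFGF2 protein to printed compounds on slides; z-score merges feature fluorescence and signal-to-noise across triplicate slides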
[4] = small molecules captured by biotinylated probe aFGF10 – biochemical, small-molecule microarray, fluorescence 635/667, stem cell growth factor project, primary screen (AID 1071); details: higher = more signal;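 also: score merges 667 nm spot intensity and signal to noise from triplicate slides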
[5] = target: Neurogenic locus notch homolog protein 2 (Homo sapiens) (UniProt Q04721); test: small molecules binding Notch2 protein – biochemical, small-molecule microarray, 635 nm fluorescence, stem cell growth factors, primary screen (AID 1073); details: higher = more signal
Chain of Neurogenic locus notch homolog protein 2 (Homo sapiens) (Q04721 whole entry, looked up, canonical isoform): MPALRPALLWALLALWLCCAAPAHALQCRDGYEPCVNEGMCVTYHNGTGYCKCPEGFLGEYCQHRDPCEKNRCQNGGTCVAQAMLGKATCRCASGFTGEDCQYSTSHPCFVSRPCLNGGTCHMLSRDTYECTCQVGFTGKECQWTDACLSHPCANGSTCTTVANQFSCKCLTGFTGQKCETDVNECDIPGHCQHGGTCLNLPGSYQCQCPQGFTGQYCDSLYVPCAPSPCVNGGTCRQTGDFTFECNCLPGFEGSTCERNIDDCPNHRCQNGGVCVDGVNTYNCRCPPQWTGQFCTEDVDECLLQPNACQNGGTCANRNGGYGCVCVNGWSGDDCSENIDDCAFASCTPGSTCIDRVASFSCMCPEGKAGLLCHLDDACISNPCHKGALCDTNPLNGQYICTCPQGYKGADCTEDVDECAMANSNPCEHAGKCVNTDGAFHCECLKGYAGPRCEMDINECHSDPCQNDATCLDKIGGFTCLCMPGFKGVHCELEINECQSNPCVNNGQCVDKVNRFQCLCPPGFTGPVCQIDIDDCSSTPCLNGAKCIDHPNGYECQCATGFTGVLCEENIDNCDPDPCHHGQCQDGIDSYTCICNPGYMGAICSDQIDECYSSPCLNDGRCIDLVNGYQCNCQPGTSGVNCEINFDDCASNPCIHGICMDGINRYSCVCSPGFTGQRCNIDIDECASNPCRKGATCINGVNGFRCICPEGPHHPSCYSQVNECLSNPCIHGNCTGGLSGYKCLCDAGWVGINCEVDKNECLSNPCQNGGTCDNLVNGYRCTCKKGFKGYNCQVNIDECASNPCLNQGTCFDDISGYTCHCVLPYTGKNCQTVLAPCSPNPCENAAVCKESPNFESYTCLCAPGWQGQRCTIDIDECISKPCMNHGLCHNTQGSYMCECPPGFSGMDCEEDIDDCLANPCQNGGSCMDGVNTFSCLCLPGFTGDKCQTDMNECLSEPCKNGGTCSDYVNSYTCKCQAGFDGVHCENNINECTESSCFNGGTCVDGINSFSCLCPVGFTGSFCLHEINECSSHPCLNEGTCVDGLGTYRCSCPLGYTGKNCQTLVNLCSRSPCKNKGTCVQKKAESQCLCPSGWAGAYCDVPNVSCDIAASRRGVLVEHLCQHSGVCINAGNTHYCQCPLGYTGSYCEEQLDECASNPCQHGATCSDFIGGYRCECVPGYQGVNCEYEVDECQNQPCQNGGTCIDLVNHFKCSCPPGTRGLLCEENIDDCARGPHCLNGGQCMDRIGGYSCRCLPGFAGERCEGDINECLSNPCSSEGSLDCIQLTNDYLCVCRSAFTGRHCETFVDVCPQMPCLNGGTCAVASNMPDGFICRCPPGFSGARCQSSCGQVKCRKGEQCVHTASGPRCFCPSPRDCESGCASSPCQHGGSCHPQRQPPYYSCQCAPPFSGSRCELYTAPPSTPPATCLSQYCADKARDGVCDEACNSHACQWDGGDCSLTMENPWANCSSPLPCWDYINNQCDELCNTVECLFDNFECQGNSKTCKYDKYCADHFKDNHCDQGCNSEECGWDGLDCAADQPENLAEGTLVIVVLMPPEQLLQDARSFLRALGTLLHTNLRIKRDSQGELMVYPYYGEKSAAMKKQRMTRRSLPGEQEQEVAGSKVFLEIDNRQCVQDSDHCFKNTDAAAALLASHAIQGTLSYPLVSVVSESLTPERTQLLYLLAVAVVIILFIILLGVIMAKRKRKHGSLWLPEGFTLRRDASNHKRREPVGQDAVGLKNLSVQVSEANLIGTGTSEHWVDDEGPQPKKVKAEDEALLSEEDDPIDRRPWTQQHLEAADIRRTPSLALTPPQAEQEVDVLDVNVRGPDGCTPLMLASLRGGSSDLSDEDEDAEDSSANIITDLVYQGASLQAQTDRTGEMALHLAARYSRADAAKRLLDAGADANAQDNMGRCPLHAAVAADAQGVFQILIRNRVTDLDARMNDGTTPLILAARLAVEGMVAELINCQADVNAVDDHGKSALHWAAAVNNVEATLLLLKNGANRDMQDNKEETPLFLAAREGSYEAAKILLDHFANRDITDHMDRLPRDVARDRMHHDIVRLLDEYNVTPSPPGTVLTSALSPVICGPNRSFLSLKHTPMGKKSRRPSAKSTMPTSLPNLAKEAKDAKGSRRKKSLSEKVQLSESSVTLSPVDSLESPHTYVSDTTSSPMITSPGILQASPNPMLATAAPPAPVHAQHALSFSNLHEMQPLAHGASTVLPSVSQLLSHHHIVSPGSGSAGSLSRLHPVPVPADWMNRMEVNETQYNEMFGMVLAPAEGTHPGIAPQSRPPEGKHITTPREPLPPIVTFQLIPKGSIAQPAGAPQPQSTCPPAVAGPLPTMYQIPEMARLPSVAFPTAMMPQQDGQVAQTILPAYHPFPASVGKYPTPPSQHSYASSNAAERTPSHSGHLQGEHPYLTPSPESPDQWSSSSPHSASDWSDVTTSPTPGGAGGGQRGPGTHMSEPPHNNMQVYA

[6] = target: Pro-neuregulin-1, membrane-bound isoform (Homo sapiens) (UniProt Q02297); test: small molecules binding neuregulin-1 protein – biochemical, small-molecule microarray, fluorescence 635/667, psychiatric disease protein project, primary screen (AID 1075); details: NRG1 binding, 635 nm fluorescence, higher = more signal;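 also: score combines 667 nm spot fluorescence with signal to noise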
Chain of Pro-neuregulin-1, membrane-bound isoform (Homo sapiens) (Q02297 whole entry, looked up, the tested form may be a part, canonical isoform): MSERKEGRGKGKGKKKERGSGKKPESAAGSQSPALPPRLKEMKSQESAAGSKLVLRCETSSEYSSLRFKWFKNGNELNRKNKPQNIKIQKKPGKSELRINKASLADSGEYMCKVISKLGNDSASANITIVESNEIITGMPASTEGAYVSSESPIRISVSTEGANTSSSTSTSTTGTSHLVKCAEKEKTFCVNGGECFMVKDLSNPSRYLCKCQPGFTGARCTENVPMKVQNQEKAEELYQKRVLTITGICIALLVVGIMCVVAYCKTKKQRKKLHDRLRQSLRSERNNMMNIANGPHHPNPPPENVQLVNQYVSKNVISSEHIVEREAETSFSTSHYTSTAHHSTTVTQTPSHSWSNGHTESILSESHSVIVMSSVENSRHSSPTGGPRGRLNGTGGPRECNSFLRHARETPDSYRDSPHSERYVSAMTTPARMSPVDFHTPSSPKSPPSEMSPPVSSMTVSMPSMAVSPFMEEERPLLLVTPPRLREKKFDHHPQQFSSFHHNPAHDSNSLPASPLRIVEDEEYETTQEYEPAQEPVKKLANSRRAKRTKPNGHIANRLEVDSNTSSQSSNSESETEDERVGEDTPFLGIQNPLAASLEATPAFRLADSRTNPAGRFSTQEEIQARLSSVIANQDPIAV

[7] = test system: Neuregulin-1 EGF-like domain; test: small molecules binding NRG1 EGF domain – biochemical, small-molecule microarray, 635 nm fluorescence, primary screen (AID 1081); details: higher = more signal;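 also: binding of the protein to compounds printed on small-molecule microarray slides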
[8] = FRG1 expression reporter modulators in myotubes – cell-based, C2C12 myotubes, firefly/Renilla luciferase, luminescence, FRG1 inhibition for FSHD, primary screen (AID 1084); details: FRG1 promoter luciferase, higher = more signal, called active from +8 up or from −8 down
[9] = small molecules captured by biotinylated probe aFST – biochemical, small-molecule microarray, fluorescence 635/667, stem cell growth factor project, primary screen (AID 1086); details: higher = more signal;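 also: score merges 667 nm fluorescence with signal-to-noise of each printed compound spot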
[10] = binders of probe aHhip on microarray, primary screen, stem cell growth factor project, biochemical, small-molecule microarray, fluorescence 635/667 (AID 1087); details: higher = more signal;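 also: score merges spot fluorescence at 667nm with spot signal to noise ratio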
[11] = test system: PRMT1 (protein arginine N-methyltransferase 1); test: small molecules binding arginine methyltransferase PRMT1 – biochemical, small-molecule microarray, 635 nm fluorescence, primary screen (AID 1088); details: higher = more signal;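 also: binding of Prmt1 protein to compounds spotted on small-molecule microarray slides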
[12] = growth effects on S. cerevisiae YJM789 – YJM789 clinical isolate, OD600, 24 h, basal, primary screen (AID 1089); details: higher = more signal, called active from +8 up or from −8 down;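 also: growth of clinical yeast isolate S. cerevisiae YJM 789 seeded 1000 cells per well; test concentration not given here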
[13] = S. pombe growth modifiers, basal conditions – strain 972, OD600, 24 h, no modulator, primary screen (AID 1090);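 also: basal condition with compound alone and no growth modifier present; test concentration not given here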; details: S. pombe 972 growth, higher = more signal, called active from +8 up or from −8 down
[14] = budding yeast growth modifiers under rapamycin – strain BY4716, OD600, 96 h, primary screen (AID 1091); also: test concentration not given here; details: S. cerevisiae BY4716 + rapamycin, higher = more signal, called active from +8 up or from −8 down
[15] = target: Torsin-1A-interacting protein 2 (Homo sapiens) (UniProt Q8NFQ8); test: small molecules binding lysate-expressed LULL1 – cell lysate, human LULL1 lysate, 635/667 nm fluorescence, primary screen (AID 1092); details: small-molecule microarray, hLULL1 lysate binding, 635 nm fluorescence; higher = more signal;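 also: probe is lysate of COS7 cells overexpressing human LULL1; score merges per-feature 667 nm fluorescence with signal-to-noise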
Chain of Torsin-1A-interacting protein 2 (Homo sapiens) (Q8NFQ8 whole entry, looked up): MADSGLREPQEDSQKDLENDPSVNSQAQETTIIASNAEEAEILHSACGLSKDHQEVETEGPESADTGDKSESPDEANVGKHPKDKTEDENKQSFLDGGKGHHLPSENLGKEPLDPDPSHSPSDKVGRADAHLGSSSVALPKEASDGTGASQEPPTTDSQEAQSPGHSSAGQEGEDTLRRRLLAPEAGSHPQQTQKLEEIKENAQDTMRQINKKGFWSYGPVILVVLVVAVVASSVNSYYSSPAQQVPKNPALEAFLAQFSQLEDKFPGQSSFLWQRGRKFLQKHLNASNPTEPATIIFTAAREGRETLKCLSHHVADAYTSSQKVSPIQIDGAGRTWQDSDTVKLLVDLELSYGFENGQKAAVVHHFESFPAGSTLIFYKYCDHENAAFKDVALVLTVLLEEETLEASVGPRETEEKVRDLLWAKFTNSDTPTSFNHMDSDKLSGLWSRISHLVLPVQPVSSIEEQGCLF

[16] = optical density change of DRC41 E. coli – strain DRC41, OD650, 24 h, E. coli filamentation project, primary screen (AID 1093);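 also: MC1000 strain lacking acrAB efflux and sulA so SOS filamentation is blocked; test concentration not given here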; details: E. coli DRC41 growth, higher = more signal, called active from +8 up or from −8 down
[17] = probe aLefty2 binding to arrayed compounds – biochemical, biotinylated probe, 635/667 nm fluorescence, primary screen (AID 1094); details: small-molecule microarray, higher = more signal;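 also: score merges spot fluorescence near 667 nm with spot signal-to-noise ratio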
[18] = test system: Noggin (protein binding on small-molecule microarray); test: small molecules binding Noggin protein – biochemical, 635/667 nm fluorescence, primary screen (AID 1095); details: 635 nm fluorescence, higher = more signal;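 also: score merges 667 nm feature fluorescence with signal to noise over triplicate slides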
[19] = target: Neurogenic locus notch homolog protein 3 (Homo sapiens) (UniProt Q9UM47); test: small molecules binding NOTCH3 protein – biochemical, 635/667 nm fluorescence, primary screen (AID 1096); details: small-molecule microarray, 635 nm fluorescence, higher = more signal
[20] = probe aEGFR binding to arrayed compounds – biochemical, biotinylated probe, 635/667 nm fluorescence, primary screen (AID 1097); details: small-molecule microarray, higher = more signal;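 also: probe is a biotinylated anti-EGFR antibody binding compounds printed on slides; score combines fluorescence near 667 nm and signal to noise of each spot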

Row | SMILES | composite z-score [1] | composite z-score [2] | composite z-score [3] | composite z-score [4] | composite z-score [5] | composite z-score [6] | composite z-score [7] | z-score [8] | composite z-score [9] | composite z-score [10] | composite z-score [11] | z-score [12] | z-score [13] | z-score [14] | composite z-score [15] | z-score [16] | composite z-score [17] | composite z-score [18] | composite z-score [19] | composite z-score [20]
1 | C=C(COC)C(=O)CC[C@@H](OC(C)=O)c1ccccc1OCCO | -0.215 | -0.0765 | -0.102 | 1.39 | -0.54 | 0.695 | 0.326 | 0.151 (inactive) | 0.406 | -0.0994 | 1.34 | -1.89 (inactive) | -3.27 (inactive) | -1.51 (inactive) | 1.76 | 0.732 (inactive) | -0.117 | 1.11 | 0.784 | -0.0382
2 | O=C(NCCN1CCOCC1)[C@@H]1c2ccccc2C(=O)N(Cc2ccccc2C(F)(F)F)[C@H]1c1ccc(CO)cc1 | -1.15 | -0.438 | -0.319 | -0.613 | -1.2 | 0.875 | -0.755 | -1.79 (inactive) | 0.48 | -0.504 | 1.56 | -0.451 (inactive) | -0.539 (inactive) | -0.705 (inactive) | 1.81 | 0.75 (inactive) | -0.525 | -0.982 | -0.842 | -0.403
3 | COc1ccc([Si](C)(C)[C@H]2[C@H](CC(=O)N3Cc4ccccc4C[C@H]3CO)O[C@@]3(C(=O)N(c4ccccc4)c4ccccc43)[C@@H]2C)cc1 | 0.0545 | 1.37 | 0.0568 | 0.748 | 0.584 | 1.16 | 1.16 | -2.31 (inactive) | 0.381 | 0.21 | 1.53 | -2.39 (inactive) | -1.61 (inactive) | -0.776 (inactive) | 1.47 | 1.65 (inactive) | -0.0088 | 1.85 | 1.09 | 0.0059
4 | COCCCNC(=O)[C@@]1(Sc2ccc(C)cc2)CC(=O)N(Cc2ccccc2C(F)(F)F)[C@@H]1c1ccc(CO)cc1I | 1.21 | -0.204 | -0.132 | -2.12 | -1.8 | 1.17 | -0.823 | -0.903 (inactive) | -0.228 | -0.132 | 0.242 | -0.394 (inactive) | -1.05 (inactive) | 0.461 (inactive) | 1.08 | 0.217 (inactive) | 0.0245 | -2.51 | -1.4 | -0.203
5 | COc1ccc(C(=O)Nc2cccc(CN3C(=O)[C@]4(O[C@H](CC(=O)N5Cc6ccccc6C[C@H]5CO)[C@@H]([Si](C)(C)c5ccc(OC)cc5)[C@@H]4C)c4ccccc43)c2)cc1 | -0.24 | 0.822 | -0.159 | 0.426 | 0.424 | 0.466 | 0.762 | -1.66 (inactive) | 0.208 | -0.211 | 1.55 | 0.143 (inactive) | 1.46 (inactive) | 1.79 (inactive) | 0.906 | 2.31 (inactive) | -0.186 | 1.73 | 1.1 | -0.027
